Activity calls are given as the source filed them.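 Rule for the calls: active = cell killing with a fitted half-maximal concentration no more than twice the top valid dose used; inconclusive = flat curve with a moderate signal drop, or poor fit; inactive = the rest.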

A short description of the assay: HepG2 cell cytotoxicity, dose response, cytotoxicity control, plate reader, dry powder, set 7 (AID 743313). As to conditions: HepG2 viability, ATP luminescence (CellTiter-Glo), 72 h; series mostly up to 26 µM. On the technique in general: ATP-based viability assays read luminescence as a measure of living cells.
With `Cc1ccc(OCCn2c(=S)[nH]c3ccccc32)cc1`, the result was inactive.

On to `Cc1ccc(C(C)C)c(OCCn2c(=S)[nH]c3ccc(F)cc32)c1`, for which the molecule was called inactive. The result for `CCOc1ccc(OCCn2c(=S)[nH]c3ccccc32)cc1` reads “inactive”; that for `S=c1[nH]c2ccccc2n1CCOc1ccccc1`, “inactive”.

`S=c1[nH]c2ccccc2n1CCOc1ccc(Cl)cc1`: the call was inactive. The result for `Fc1cccc(OCCn2c(=S)[nH]c3ccccc32)c1` reads “inactive”. As for `S=c1[nH]c2cc(Cl)ccc2n1CCOc1ccccc1`, the entry is “inactive”. The result for `Cc1cccc(OCCn2c(=S)[nH]c3c(F)cccc32)c1` reads “inactive”; that for `Cc1ccc(C(C)C)c(OCCn2c(=S)[nH]c3cccc(Cl)c32)c1`, “inactive”; that for `Cc1ccc(C(C)C)c(OCCn2c(=S)[nH]c3cc(F)ccc32)c1`, “inactive”.

Take `Cc1ccc(OCCn2cnc3ccccc32)cc1`: the call was inactive. As for `O=c1[nH]c2ccccc2n1CCOc1ccccc1`, the result was inactive.

On to `Fc1ccc(OCCn2c(=S)[nH]c3ccccc32)cc1`, for which the outcome was inactive. Take `Cc1ccc(OCCn2cnc3ccccc32)c(C(C)C)c1`: the molecule was called inactive. The result for `Cc1ccc(C(C)C)c(OCCn2c(=S)[nH]c3c(Cl)cccc32)c1` reads “inactive”. For the molecule `Cc1ccc(C(C)C)c(OCCn2c(=S)[nH]c3c(F)cccc32)c1`, the call was inactive. With `Cc1cccc(OCCn2c(=S)[nH]c3cc(C(F)(F)F)ccc32)c1`, the outcome was inactive. On to `Fc1ccccc1OCCn1c(=S)[nH]c2ccccc21`, for which the molecule was called inactive. As for `Cc1ccc(OCCn2c(=S)[nH]c3ccccc32)c(C)c1`, the entry is “inactive”; as for `Cc1cccc2[nH]c(=S)n(CCOc3ccccc3)c12`, “inactive”. The result for `Cc1ccc(OCCn2c(=S)[nH]c3ccccc32)c(C(C)C)c1` reads “inactive”; that for `Cc1ccc(C(C)C)c(OCCn2c(=S)[nH]c3cccc(F)c32)c1`, “inactive”; that for `CC(C)(C)c1ccc(OCCn2cnc3ccccc32)cc1`, “inactive”. As for `Fc1ccc2c(c1)[nH]c(=S)n2CCOc1ccccc1`, the entry is “inactive”; as for `CC(C)(C)c1ccc(OCCn2c(=S)[nH]c3ccccc32)cc1`, “inactive”.

For the molecule `COCc1nc2ccccc2n1CCOc1ccc(C(C)(C)C)cc1`, the molecule was called inactive.

`Cc1ccc2c(c1)[nH]c(=S)n2CCOc1ccccc1`: the call was inactive.
